Results filed as inconclusive are left out. Activity calls are given as the source filed them. Calls come from the whole dose curve; as a rule, active = well fitted curve in the direction sought with a large enough effect; inconclusive = small, poorly fitted or top-dose-only effect, or another doubt; inactive = no such curve, though single readings can be large; an effect the other way counts as inactive or inconclusive.
What was measured:
[1] = Quantitative High-Throughput drug screen in 47 multiple myeloma cell lines against the NCATS MIPE library collection: NCIH929_DSMZ cell viability assay (AID 1918978); note: nearly all actives have a fitted effect of over 35% in size
Summary of the method: (§1)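 MIPE 4.0 approved/investigational drugs; 500 cells/well; 48 h 37 °C humidified 5% CO2; CTG luminescence readout; DMSO = 100%, media = 0% viability.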

[2] = Quantitative High-Throughput drug screen in 47 multiple myeloma cell lines against the NCATS MIPE library collection: OCIMY1_PLB cell viability assay (AID 1918979); note: nearly all actives have a fitted effect of over 35% in size;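 for viability: 100% = DMSO-only wells and 0% = cell-free media-only wells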
Summary of the method: as §1

[3] = Quantitative High-Throughput drug screen in 47 multiple myeloma cell lines against the NCATS MIPE library collection: MM1S_ATCC cell viability assay (AID 1918980); note: nearly all actives have a fitted effect of over 45% in size
Summary of the method: as §1

[4] = Quantitative High-Throughput drug screen in 47 multiple myeloma cell lines against the NCATS MIPE library collection: MM1R_ATCC cell viability assay (AID 1918981); note: nearly all actives have a fitted effect of over 35% in size
Summary of the method: as §1

[5] = Quantitative High-Throughput drug screen in 47 multiple myeloma cell lines against the NCATS MIPE library collection: KMS28PE_JCRB cell viability assay (AID 1918983); note: nearly all actives have a fitted effect of over 35% in size
Summary of the method: as §1

[6] = Quantitative High-Throughput drug screen in 47 multiple myeloma cell lines against the NCATS MIPE library collection: L363_DSMZ cell viability assay (AID 1918984); note: nearly all actives have a fitted effect of over 40% in size
Summary of the method: as §1

[7] = Quantitative High-Throughput drug screen in 47 multiple myeloma cell lines against the NCATS MIPE library collection: KMS34_JCRB cell viability assay (AID 1918985); note: nearly all actives have a fitted effect of over 40% in size
Summary of the method: as §1

[8] = Quantitative High-Throughput drug screen in 47 multiple myeloma cell lines against the NCATS MIPE library collection: OCIMY5_PLB cell viability assay (AID 1918988); note: nearly all actives have a fitted effect of over 65% in size
Summary of the method: as §1

[9] = Quantitative High-Throughput drug screen in 47 multiple myeloma cell lines against the NCATS MIPE library collection: OPM1_PLB cell viability assay (AID 1918989); note: nearly all actives have a fitted effect of over 40% in size
Summary of the method: as §1

[10] = Quantitative High-Throughput drug screen in 47 multiple myeloma cell lines against the NCATS MIPE library collection: SKMM1_PLB cell viability assay (AID 1919863); settings: SKMM1 myeloma viability, CellTiter-Glo ATP, 48 h; viability: hits give low values; note: nearly all actives have a fitted effect of over 35% in size
Summary of the method: as §1

[11] = Quantitative High-Throughput drug screen in 47 multiple myeloma cell lines against the NCATS MIPE library collection: U266_ATCC cell viability assay (AID 1919864); note: nearly all actives have a fitted effect of over 35% in size;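 for viability (% of DMSO control): 0% = media-only wells without cells and 100% = DMSO-only wells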
Summary of the method: as §1

[12] = Quantitative High-Throughput drug screen in 47 multiple myeloma cell lines against the NCATS MIPE library collection: XG6_PLB cell viability assay (AID 1919865); note: nearly all actives have a fitted effect of over 40% in size
Summary of the method: as §1

[13] = Quantitative High-Throughput drug screen in 47 multiple myeloma cell lines against the NCATS MIPE library collection: XG1_PLB cell viability assay (AID 1919866); note: nearly all actives have a fitted effect of over 35% in size
Summary of the method: as §1

[14] = Quantitative High-Throughput drug screen in 47 multiple myeloma cell lines against the NCATS MIPE library collection: VP6_DJ cell viability assay (AID 1919867); note: nearly all actives have a fitted effect of over 40% in size;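 for viability (% of DMSO): 100% = DMSO-only wells and 0% = wells with media alone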
Summary of the method: as §1

[15] = Quantitative High-Throughput drug screen in 47 multiple myeloma cell lines against the NCATS MIPE library collection: UTMC2_PLB cell viability assay (AID 1919868); settings: CellTiter-Glo ATP luminescence, 48 h; viability (% of DMSO control): at 45.8 µM (top of the series); note: nearly all actives have a fitted effect of over 55% in size
Summary of the method: as §1

[16] = Quantitative High-Throughput drug screen in 47 multiple myeloma cell lines against the NCATS MIPE library collection: PE2_PLB cell viability assay (AID 1919869); note: nearly all actives have a fitted effect of over 35% in size
Summary of the method: as §1

[17] = Quantitative High-Throughput drug screen in 47 multiple myeloma cell lines against the NCATS MIPE library collection: PCM6_Riken cell viability assay (AID 1919870); note: nearly all actives have a fitted effect of over 30% in size
Summary of the method: as §1

[18] = Quantitative High-Throughput drug screen in 47 multiple myeloma cell lines against the NCATS MIPE library collection: RPMI8226_ATCC cell viability assay (AID 1919871); note: nearly all actives have a fitted effect of over 30% in size
Summary of the method: as §1

[19] = Quantitative High-Throughput drug screen in 47 multiple myeloma cell lines against the NCATS MIPE library collection: LP1_DSMZ cell viability assay (AID 1918982); note: nearly all actives have a fitted effect of over 35% in size
Summary of the method: as §1

[20] = Quantitative High-Throughput drug screen in 47 multiple myeloma cell lines against the NCATS MIPE library collection: OCIMY7_PLB cell viability assay (AID 1918987); settings: OCI-MY7 myeloma viability, CellTiter-Glo ATP, 48 h; viability (% of DMSO): at 45.8 µM (top of the series); note: nearly all actives have a fitted effect of over 65% in size
Summary of the method: as §1
Potency is the fitted concentration of half-maximal effect.

Clc1ccc(C(c2ccc(Cl)cc2)n2cc[n+](CC(OCc3ccc(Cl)cc3Cl)c3ccc(Cl)cc3Cl)c2)cc1 (stereo not given)
active: Potency [1] 9.35 µM | Potency [2] 18.7 µM | Potency [3] 16.6 µM | Potency [4] 18.7 µM | Potency [5] 20.9 µM | Potency [6] 6.62 µM | Potency [7] 16.6 µM | Potency [8] 14.8 µM | Potency [9] 11.8 µM | Potency [10] 20.9 µM | Potency [11] 16.6 µM | Potency [12] 6.62 µM | Potency [13] 8.33 µM | Potency [14] 8.33 µM | Potency [15] 4.69 µM | Potency [16] 13.2 µM | Potency [17] 6.62 µM | Potency [18] 20.9 µM

Cc1nc(N)sc1-c1ccnc(Nc2ccc(N3CCOCC3)cc2)n1
active: Potency [1] 7.43 µM | Potency [2] 16.6 µM | Potency [3] 18.7 µM | Potency [4] 10.5 µM | Potency [19] 20.9 µM | Potency [5] 16.6 µM | Potency [6] 2.96 µM | Potency [7] 1.05 µM | Potency [20] 1.05 µM | Potency [8] 5.26 µM | Potency [11] 23.5 µM | Potency [12] 4.69 µM | Potency [13] 2.64 µM | Potency [14] 3.32 µM | Potency [15] 0.59 µM | Potency [16] 3.32 µM | Potency [17] 6.62 µM | Potency [18] 11.8 µM

COc1ccc(C2Sc3ccccc3N(CCN(C)C)C(=O)C2OC(C)=O)cc1 (stereo not given)
inactive: Potency [1] | Potency [2] | Potency [4] | Potency [6] | Potency [12] | Potency [13] | Potency [14] | Potency [16] | Potency [17] | Potency [18]
active: Potency [3] 18.7 µM | Potency [19] 0.0017 µM | Potency [8] 10.5 µM | Potency [11] 16.6 µM | Potency [15] 16.6 µM

Cc1ccc(Nc2cc(-c3cccc(N4C(=O)c5ccccc5C4=O)c3)ncn2)cc1NS(C)(=O)=O
inactive: Potency [2] | Potency [18]
active: Potency [1] 3.32 µM | Potency [3] 20.9 µM | Potency [4] 23.5 µM | Potency [19] 26.4 µM | Potency [6] 18.7 µM | Potency [8] 20.9 µM | Potency [9] 23.5 µM | Potency [11] 23.5 µM | Potency [12] 8.33 µM | Potency [13] 18.7 µM | Potency [14] 14.8 µM | Potency [15] 20.9 µM | Potency [16] 16.6 µM | Potency [17] 14.8 µM

COc1ccc(-c2cc(=O)c3c(O)cc(O)cc3o2)cc1O
inactive: Potency [2] | Potency [5] | viability [10] 119% | Potency [18]
active: Potency [1] 2.64 µM | Potency [3] 6.62 µM | Potency [4] 16.6 µM | Potency [6] 5.9 µM | Potency [7] 20.9 µM | Potency [20] 3.72 µM | Potency [8] 2.64 µM | Potency [9] 7.43 µM | Potency [11] 8.33 µM | Potency [12] 2.35 µM | Potency [13] 2.09 µM | Potency [14] 4.18 µM | Potency [15] 8.33 µM | Potency [16] 6.62 µM | Potency [17] 3.32 µM

COc1cc2nc(-c3ccc(N4CCN(C)CC4)cc3)nc(NCCN3CCOCC3)c2cc1OC
active: Potency [1] 0.296 µM | Potency [2] 0.148 µM | Potency [3] 0.0187 µM | Potency [4] 0.0118 µM | Potency [19] 0.132 µM | Potency [5] 0.0662 µM | Potency [6] 0.132 µM | Potency [7] 0.0209 µM | Potency [20] 14.8 µM | Potency [8] 0.0187 µM | Potency [9] 0.166 µM | Potency [10] 0.132 µM | Potency [11] 0.0209 µM | Potency [12] 0.166 µM | Potency [13] 0.0372 µM | Potency [14] 0.187 µM | Potency [15] 0.935 µM | Potency [16] 0.148 µM | Potency [17] 0.166 µM | Potency [18] 0.0833 µM

O=C1C[C@@H](c2ccc(O)cc2)Oc2cc(O)cc(O)c21
inactive: Potency [1] | Potency [2] | Potency [4] | Potency [19] | Potency [9] | Potency [12] | Potency [13] | Potency [16] | Potency [17] | Potency [18]
active: Potency [3] 10.5 µM

CN1C[C@H]2c3ccccc3Oc3ccc(Cl)cc3[C@@H]2C1
inactive: Potency [1] | Potency [2] | Potency [3] | Potency [4] | Potency [19] | Potency [5] | Potency [11] | Potency [12] | Potency [13] | Potency [18]
active: Potency [8] 13.2 µM | Potency [14] 4.18 µM | Potency [17] 11.8 µM

Cc1c(O)cccc1C(=O)N[C@@H](CSc1ccccc1)[C@H](O)CN1C[C@H]2CCCC[C@@H]2C[C@@H]1C(=O)NC(C)(C)C
active: Potency [1] 23.5 µM | Potency [2] 20.9 µM | Potency [3] 20.9 µM | Potency [4] 18.7 µM | Potency [19] 20.9 µM | Potency [5] 20.9 µM | Potency [6] 20.9 µM | Potency [20] 14.8 µM | Potency [8] 23.5 µM | Potency [10] 20.9 µM | Potency [11] 18.7 µM | Potency [12] 29.6 µM | Potency [13] 23.5 µM | Potency [14] 18.7 µM | Potency [15] 23.5 µM | Potency [16] 26.4 µM | Potency [17] 18.7 µM

O=C(Nc1cc(Cl)cc2c1[nH]c1cnccc12)c1cccnc1
inactive: Potency [2] | Potency [19] | Potency [9]
active: Potency [1] 1.87 µM | Potency [3] 11.8 µM | Potency [4] 1.87 µM | Potency [5] 16.6 µM | Potency [20] 14.8 µM | Potency [8] 16.6 µM | Potency [11] 20.9 µM | Potency [12] 2.64 µM | Potency [13] 5.26 µM | Potency [14] 7.43 µM
